Several values for one entry are separate records, joined by “and”; a condition that tells them apart may be missing. Equal entries are not always repeated. In all, about 16,000 compounds went through this assay and about 5,700 (36%) were called active. Another 24% or so got no clear call; they are omitted. Calls follow the shape of the dose curve; as a rule, active = well fitted curve in the direction sought with a large enough effect; inconclusive = small, poorly fitted or top-dose-only effect, or effect the other way; inactive = no such curve, though single readings can be large or run the other way. This is one part of the list. Peptide text beside a SMILES is read from it.
The compounds below were run against Cytochrome P450 1A2 (Homo sapiens) (UniProt P05177) (assay: Cytochrome panel assay with activity outcomes). Conditions: recombinant CYP, pro-luciferin dealkylation, luminescence, p450-cyp1a2; series mostly up to 57.1 µM; activity, negative = inhibition: at the top concentration.
% is scaled to controls: 0 for no effect and ±100 for the full control effect.

Cytochrome P450 1A2 (Homo sapiens), sequence (P05177 whole entry, looked up): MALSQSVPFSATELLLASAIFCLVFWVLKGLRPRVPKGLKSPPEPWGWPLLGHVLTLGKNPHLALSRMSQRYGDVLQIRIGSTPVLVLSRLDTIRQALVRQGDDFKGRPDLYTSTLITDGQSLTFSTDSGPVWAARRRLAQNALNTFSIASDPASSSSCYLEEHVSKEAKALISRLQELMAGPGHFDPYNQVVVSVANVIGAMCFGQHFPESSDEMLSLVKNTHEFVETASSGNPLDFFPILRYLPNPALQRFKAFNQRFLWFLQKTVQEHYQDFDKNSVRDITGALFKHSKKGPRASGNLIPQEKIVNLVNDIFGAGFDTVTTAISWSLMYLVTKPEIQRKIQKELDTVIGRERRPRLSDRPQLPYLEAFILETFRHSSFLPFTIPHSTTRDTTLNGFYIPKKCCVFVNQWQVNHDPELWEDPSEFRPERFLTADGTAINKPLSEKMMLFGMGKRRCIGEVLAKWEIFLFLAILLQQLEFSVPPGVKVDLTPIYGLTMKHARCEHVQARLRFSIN

With `CC(=O)N1CCc2cc(S(=O)(=O)CCC(=O)Nc3c(C)n(C)n(-c4ccccc4)c3=O)ccc21` as the compound, how does the “activity, negative = inhibition” value read?
Its value is -24.8% (inactive).

For `Cc1cc(NC(=O)c2ccccc2Cl)c(C(C)C)cc1O`, which AC50 is on record?
Its AC50 is 3.55 µM (active).

Which AC50 does the source give for `COC(=O)[C@@H]1C[C@H]1[C@@H](NC(=O)c1cccnc1)c1ccccc1` here?
Its AC50 is 12.6 µM (active).

For `Cc1cccc(OCCn2c(S(=O)(=O)O)nc3ccccc32)c1`, which “activity, negative = inhibition” value is on record?
The value was -12.6% (inactive).

How did the AC50 turn out when `O=C(N/N=C/c1cccc(Oc2ccccc2)c1)c1cccc(Br)c1` was run?
The AC50 was 0.891 µM (active).

`N=C(N)[C@H](N=Nc1ccccc1)C(N)=O` was tested. Which AC50 did it give?
Its AC50 is 0.794 µM (active).

For `CC(C)(C)N(NC(=O)Nc1ccccc1)C(=O)c1ccccc1Cl`, which “activity, negative = inhibition” value is on record?
The value was 5.62% (inactive).

How did the activity, negative = inhibition turn out when `O=C(O)[C@H](Cc1c[nH]c2ccccc12)N1C(=O)c2ccccc2C1=O` was run?
The activity, negative = inhibition was -8.32% [at 2.29 µM] (inactive).

Which “activity, negative = inhibition” value does the source give for `CN(C)CCNC(=O)C1CCCNC1=O` (configuration not stated) here?
Its value is 0.683% (inactive).

With `C[C@@H](CNC(N)=O)NC(N)=O` as the compound, how does the activity, negative = inhibition read?
The activity, negative = inhibition was -12.2% [at 11.4 µM] (inactive).

How did the AC50 turn out when `O=C(O)C1=CC(=C(c2ccc(O)c(C(=O)O)c2)c2ccc(O)c(C(=O)O)c2)C=CC1=O` was run?
The AC50 was 10 µM (active).

With `O=C(O)[C@@H]1[C@@H](C(=O)NCc2ccccn2)[C@@H]2C=C[C@@H]1O2` as the compound, how does the activity, negative = inhibition read?
The activity, negative = inhibition was -0.104% [at 2.29 µM] (inactive).

Which “activity, negative = inhibition” value does the source give for `Cc1n[nH]c(C)c1S(=O)(=O)N1CCC(C(=O)O)CC1` here?
The value was 1.2% (inactive).

`CC(=O)N[C@@H](CC(=O)O)C(=O)N[C@@H](CCC(=O)O)C(=O)O` (Ac-Asp-Glu-OH) was tested. Which AC50 did it give?
Its AC50 is “inactive”.

How did the activity, negative = inhibition turn out when `O=C(O)[C@@H](S)[C@H](S)C(=O)O` was run?
Its activity, negative = inhibition is -20.1% [at 11.4 µM] (inactive).

`CCC/C=C(\CCC)C(NP(=O)(c1ccccc1)c1ccccc1)c1ccc(C(F)(F)F)cc1` (configuration not stated) was tested. Which “activity, negative = inhibition” value did it give?
The value was -7.24% (inactive).

With `Cc1cc(NC(=O)CSc2nnc(-c3ccccc3)n2Cc2ccco2)no1` as the compound, how does the “activity, negative = inhibition” value read?
Its value is -10.2% (inactive).

`COC(=O)[C@@]1(Cc2ccc(F)cc2)[C@@H]2C(=CC(=O)[C@H]2CC(=O)C(=O)N2CCCC2)CN1C(=O)c1ccccc1` was tested. Which “activity, negative = inhibition” value did it give?
The value was -6.64% (inactive).

`CCOCCCn1cnc2c(c1=O)c1nc3ccccc3nc1n2-c1ccccc1` was tested. Which AC50 did it give?
Its AC50 is 4.47 µM (active).

With `COc1ccccc1-c1cc(NCc2ccccc2)ncn1` as the compound, how does the AC50 read?
The AC50 was 2.51 µM (active).

How did the “activity, negative = inhibition” value turn out when `CN(C)S(=O)(=O)c1ccc(NC(=O)c2cc(F)c(F)cc2Cl)cc1` was run?
Its value is 7.7% (inactive).

For `O=S(=O)(Nc1ccc2oc(-c3ccccc3)nc2c1)c1ccccc1`, which AC50 is on record?
The AC50 was 5.01 µM (active).

`O=C(c1coc2ccccc2c1=O)N1CCN(c2cccc(C(F)(F)F)c2)CC1` was tested. Which AC50 did it give?
The AC50 was 31.6 µM (active).

How did the AC50 turn out when `CC(=O)c1cc(C#N)c(Oc2cccc(C(F)(F)F)c2)nc1C` was run?
Its AC50 is 1.12 µM (active).

How did the “activity, negative = inhibition” value turn out when `CCCOc1ccc(C2C(=O)N(C3CCCCC3)CC(=O)N2C2CC2)cc1OC` (configuration not stated) was run?
Its value is -13.6% (inactive).

Which AC50 does the source give for `Cc1ccc2nc(/C(C#N)=C\c3ccc(OC(=O)c4cccs4)cc3)[nH]c2c1` here?
The AC50 was 2.51 µM (active).

Which AC50 does the source give for `Cc1nc2cnc(N3CCNCC3)nc2n(Cc2ccc(F)cc2)c1=O` here?
The AC50 was 12.6 µM (active).

With `O=c1[nH]c(SCc2c(Cl)c(Cl)c(Cl)c(Cl)c2Cl)nc(=S)[nH]1` as the compound, how does the AC50 read?
Its AC50 is 1 µM (active).

Which AC50 does the source give for `C(/C=C\c1ccccc1)=Nc1ccc2c(c1)Cc1ccccc1-2` here?
The AC50 was 0.398 µM (active).

How did the AC50 turn out when `O=[N+]([O-])c1cccc2c(Br)[nH]nc12` was run?
The AC50 was 0.126 µM (active).

`O=C1c2ccccc2N[C@H](c2cc(Cl)cc(Cl)c2O)N1CCc1ccccn1` was tested. Which activity, negative = inhibition did it give?
Its activity, negative = inhibition is 5.81% [at 2.29 µM] (inactive).

With `COc1ccc(-c2cc(C(=O)Nc3nc4c(C)cccc4s3)c3ccccc3n2)cc1OC` as the compound, how does the “activity, negative = inhibition” value read?
Its value is -21.2% (inactive).

`c1ccc(-c2nc(N3CCCCCC3)nc(-n3ccnc3)n2)cc1` was tested. Which AC50 did it give?
The AC50 was 1.26 µM (active).

Which activity, negative = inhibition does the source give for `Cc1ccc(N2CCN(CCC(=O)O)CC2)cc1` here?
The activity, negative = inhibition was -8.97% [at 11.4 µM] (inactive).

`O=c1[nH]c(=S)[nH]c2c1CN(CCCN1CCOCC1)CN2` was tested. Which activity, negative = inhibition did it give?
Its activity, negative = inhibition is -13.5% [at 2.29 µM] (inactive).

`Cc1ccc2c(c1)N(CC(=O)NC1CCCc3ccccc31)C(=O)CO2` (configuration not stated) was tested. Which “activity, negative = inhibition” value did it give?
Its value is -34% (inactive).

`COC(=O)[C@@H]1CC[C@H](C)[C@@H](c2ccc(C)cc2)N1C(=O)c1ccc(/C=N\O[C@@H](C)c2cn([C@H](CO)Cc3ccccc3)nn2)cc1` was tested. Which activity, negative = inhibition did it give?
The activity, negative = inhibition was -8.03% [at 11.4 µM] (inactive) and -18.7% [at 11.4 µM] (inactive).

`CCCCN1CCC(n2c(=O)[nH]c3ccccc32)CC1` was tested. Which “activity, negative = inhibition” value did it give?
The value was 6.49% (inactive).

Which activity, negative = inhibition does the source give for `CC[C@@H](CS(=O)(=O)O)[N+](=O)[O-]` here?
Its activity, negative = inhibition is -0.979% [at 11.4 µM] (inactive).

`COC(=O)N1CCC2(CCCN(Cc3ccccc3)C2)CC1` was tested. Which “activity, negative = inhibition” value did it give?
The value was -12.4% (inactive).

With `C[C@H](c1ccccc1)N1C(=O)[C@H]2[C@@H]3[C@H](O)[C@H](O)CC(=O)[C@H]3CC[C@H]2C1=O` as the compound, how does the activity, negative = inhibition read?
The activity, negative = inhibition was -6.45% [at 11.4 µM] (inactive).

With `CCc1cc[n+](-c2nc3ccccc3nc2C(=C=[N-])C#N)cc1` as the compound, how does the AC50 read?
Its AC50 is “inactive”.

With `NC(N)=N/N=C\c1ccc(C2CCNCC2)cc1` as the compound, how does the activity, negative = inhibition read?
Its activity, negative = inhibition is -12% [at 2.29 µM] (inactive).

With `COc1ccc(CCNC(=O)C2CCN(S(=O)(=O)N3CC(C)CC(C)C3)CC2)cc1OC` (configuration not stated) as the compound, how does the AC50 read?
Its AC50 is “inactive”.

Which AC50 does the source give for `O=c1c(-c2ccc(F)cc2)nc2cnc(Oc3cccc(Cl)c3)nc2n1C1CC1` here?
The AC50 was 0.316 µM (active).

With `CSc1nnc(-c2sc(-c3ccccc3)nc2C)n1C` as the compound, how does the AC50 read?
Its AC50 is 11.2 µM (active).

Which AC50 does the source give for `N#CC1=C(SCC(N)=O)NC2=C(C(=O)c3ccccc32)C1c1ccc(Cl)cc1` (configuration not stated) here?
Its AC50 is 0.631 µM (active).

With `CC(=O)NCCNc1ncncc1-c1ccccc1C(F)(F)F` as the compound, how does the “activity, negative = inhibition” value read?
Its value is -19.2% (inactive).

With `COc1ccc(Oc2ncc3ncc(=O)n(C[C@H]4CCCO4)c3n2)cc1` as the compound, how does the AC50 read?
Its AC50 is 6.31 µM (active).

With `CN1CCN(c2nc(-c3ccccc3)cc(C(F)(F)F)n2)CC1` as the compound, how does the AC50 read?
Its AC50 is 1.12 µM (active).

For `Cn1c(=O)c2[nH]c(/N=N\N3CCN(CCO)CC3)nc2n(C)c1=O`, which activity, negative = inhibition is on record?
Its activity, negative = inhibition is -14.7% [at 2.29 µM] (inactive).

For `COc1cc(/C=C(/C#N)c2nc3ccccc3[nH]2)ccc1OCC(=O)Nc1ccccc1C`, which “activity, negative = inhibition” value is on record?
The value was 2.56% (inactive).

Which AC50 does the source give for `Cc1nc2cnc(Oc3ccccc3)nc2n(C)c1=O` here?
Its AC50 is 12.6 µM (active).

How did the AC50 turn out when `Cc1cccc(NC(=O)C23CCC(C)(C2Br)C3(C)C)c1` (configuration not stated) was run?
The AC50 was 15.8 µM (active).

With `CS(=O)(=O)Nc1cccc(-c2cc(NCc3cccs3)ncn2)c1` as the compound, how does the AC50 read?
The AC50 was 6.31 µM (active).

How did the AC50 turn out when `CCOC(=O)c1c(NC(=O)CCCN2CCOCC2)sc2c1CC(C)(C)OC2` was run?
Its AC50 is 14.1 µM (active).

How did the activity, negative = inhibition turn out when `Nc1nc2c(c(=O)[nH]1)CN(c1ccc(S(N)(=O)=O)cc1)CN2` was run?
The activity, negative = inhibition was 8.8% [at 2.29 µM] (inactive).

Source: PubChem BioAssay AID1851 (National Center for Advancing Translational Sciences (NCATS), 2009)
